# Compound activity: PubChem BioAssay, Broad Institute
# The list is not random: actives were taken first. Their share in the collection is about 1.2%.
# NSD2 HMT inh – blocks human histone methyltransferase NSD2; inhibition, % at 12.5 µM; AID 743445; O96028; NSD2 peptide methylation, AlphaScreen, 120 min; 310,000 tested, 0.54% active; in the data active means inhibition above about 50%
# Casp6 inh – inhibitors of human caspase-6; inhibition, % at 12.5 µM; AID 686996; purified caspase-6, Z-VEID-R110 cleavage fluorescence; 350,000 tested, 0.53% active; P55212;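 active means mean inhibition across replicates at least about 35%, with every replicate also reaching that limit, limit read from the data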;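 further: 0% = median of neutral control wells and 100% = no fluorescence left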
# RAD52 inh – RAD52 (human) annealing inhibition; P43351; recombinant RAD52 DNA annealing, FRET fluorescence; inhibition, % at 18.7 µM; 360,000 tested, 0.46% active;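 active means every replicate showing at least 50% inhibition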
# Target sequence (P43351 whole entry, looked up): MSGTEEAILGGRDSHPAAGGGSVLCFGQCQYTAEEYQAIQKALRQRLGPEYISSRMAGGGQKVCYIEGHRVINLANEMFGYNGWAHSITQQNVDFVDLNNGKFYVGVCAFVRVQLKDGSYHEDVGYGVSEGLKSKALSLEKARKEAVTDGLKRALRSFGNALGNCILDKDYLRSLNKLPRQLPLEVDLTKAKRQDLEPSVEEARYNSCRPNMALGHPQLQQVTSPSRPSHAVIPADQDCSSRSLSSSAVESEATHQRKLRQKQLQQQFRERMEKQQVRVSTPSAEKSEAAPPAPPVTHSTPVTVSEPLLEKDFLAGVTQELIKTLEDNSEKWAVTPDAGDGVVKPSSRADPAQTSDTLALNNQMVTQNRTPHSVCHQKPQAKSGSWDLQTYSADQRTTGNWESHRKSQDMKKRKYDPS
# Glyco luc inh – blocks N-linked glycosylation in D54 reporter cells. D54 ERlucT glycosylation luciferase reporter, 24 h; percent of 100 nM tunicamycin response. reporter increase, % at 12.5 µM. 360,000 tested, 0.23% active. AID 588692;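 active means mean luciferase reporter signal, scaled so untreated is 0 and the glycosylation-blocking control 100, at or above a set limit in every replicate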;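 further: luciferase carries N-glycosylation sites so blocking glycosylation raises the light; 0% = median of neutral control wells and 100% = median of 100 nM tunicamycin wells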
# RAD54 branch – inhibitors of human RAD54 branch migration; 360,000 tested, 0.14% active; Q92698; inhibition, % at 10.4 µM; RAD54 Holliday junction branch migration, FAM/BHQ fluorescence;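 active means mean normalized replicate activity at least 40 and at least half of replicates scoring 40 or more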;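 further: 0% = median of neutral control wells and 100% = median of positive control wells; inhibitors cause a drop in the FAM fluorescence signal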
# AlphaScreen art – interferes with AlphaScreen signal, flagging NSD2 false positives; shares compounds with NSD2 HMT inh; AlphaScreen artifact counterscreen, preloaded methylated H4 peptide; AC35, µM (highest dose often 10 µM), inactives show top-dose activity change, negative = signal loss; 1,500 tested, 9.4% active; AID 1053174; call rule not given here
# Active calls of the source: *; / = no result given.
SMILES,NSD2 HMT inh,Casp6 inh,RAD52 inh,Glyco luc inh,RAD54 branch,AlphaScreen art
CN1CCCCN2[C@H](CO)[C@@H](c3ccc(C#Cc4ccccc4F)cc3)[C@H]2C1,/,3,35,/,5,/
CC1CCN(CCCNC(=O)c2cc3c(s2)-c2ccccc2OC3)CC1,-22,-13,27,-5,26,/
O=C(O)c1cccc(-n2cccc2/C=C\[N+](=O)[O-])c1,69*,/,-43,-2,/,-2%
COc1ccc(C(=O)Nn2c(SCC(=O)c3ccc(Cl)cc3)nc3ccccc3c2=O)cc1,116*,/,/,-17,0,-4%
C[C@@H]1CN([C@@H](C)CO)C(=O)c2cc(C#CCc3ccccc3)cnc2O[C@H]1CN(C)Cc1cccc(F)c1,/,-3,33,/,-2,/
CCc1ccc(-c2cc(C)no2)cc1S(=O)(=O)N1CCN(c2ccc(F)cc2)CC1,50*,-1,-3,1,/,-5%
O=C(CN1CCOCC1)NCCNC(=O)CN1CCOCC1,60*,/,/,1,-31,-4%
CCOc1ccc(N2C(=O)CSC23CCCCC3)cc1,15,/,/,-1,-16,/
Cn1cc(-c2ccccc2C(N)=O)c(=O)c2ccccc21,56*,1,-5,0,-5,-1%
Cc1ccccc1S(=O)(=O)N1C[C@H](O)COC[C@H]2O[C@@H](CC(=O)NCc3ccccc3Cl)CC[C@@H]21,/,-1,4,/,5,/
Cc1cc(O)c2c(c1)C(=O)c1cccc(O)c1C2=O,/,4,-26,/,/,/
CCOC(=O)C1(C)CCCN1C(=O)c1cccc(F)c1 (stereo not given),59*,-3,-1,1,-5,1%
O=C(C[C@@H]1CC[C@H]2[C@@H](COC[C@@H](O)CN2Cc2ccc3c(c2)OCO3)O1)N1CCOCC1,/,-1,0,/,3,/
CCOC(=O)C1CCN(c2nc(N)c3c(N)nc(SCC(=O)O)cc3c2C#N)CC1,101*,65*,-87,2,-43,-6%
COCCNC(=S)Nc1ccc2nc(N3CCCC3)cc(C)c2c1,8,/,/,1,38,/
O=C(OCC(=O)N1CCOCC1)c1ccc(Br)cc1,64*,0,-12,-1,6,-1%
CCC(=O)N1CC2(CCN(C(=O)c3cccnc3)CC2)c2c([nH]c3cc(OC)ccc23)[C@@H]1CO,/,4,-2,/,/,/
Cc1cc(/C=C(/C#N)c2nc3ccccc3[nH]2)c(C)n1-c1cc(C(=O)O)cc(C(=O)O)c1,76*,/,-386,-1,/,-6%
Oc1ccc(/C=N/N=C(c2ccccc2)c2ccccc2)c(O)c1O,76*,/,/,0,/,4.2µM*
C[C@@H]1CCCCO[C@@H](CN(C)CC2CCCCC2)[C@@H](C)CN([C@@H](C)CO)C(=O)c2cc(NS(=O)(=O)c3ccccc3)ccc2O1,/,0,12,/,8,/
CS(=O)(=O)Nc1ccc2c(c1)[C@@H]1C[C@@H](CC(=O)N3CCCCC3)O[C@@H](CO)[C@@H]1O2,/,/,/,/,-9,/
COc1ccccc1OCC(=O)Nc1sc2c(c1C(N)=O)CCC2,5,29,-27,1,6,/
C[C@H]1CCCCO[C@@H](CN(C)Cc2ccncc2)[C@@H](C)CN([C@@H](C)CO)C(=O)c2cc(NS(=O)(=O)c3ccccc3)ccc2O1,/,-1,23,/,0,/
CO[C@@H]1CN(C)C(=O)c2cc(NS(C)(=O)=O)ccc2OC[C@H](C)NC[C@H]1C,/,-1,-5,/,-12,/
Nc1ccc(Nc2nc(-c3ccncc3)cs2)cc1,5,-1,-9,-10,-12,/
SMILES,NSD2 HMT inh,Casp6 inh,RAD52 inh,Glyco luc inh,RAD54 branch,AlphaScreen art
Cc1cccnc1Nc1nc(-c2ccc(O)c(O)c2)cs1,51*,30,-8,-3,5,-10%
O=S(=O)(c1ccc(-c2ccccc2)cc1)N1C[C@@H]2N[C@H](C1)C2c1ccc(-c2ccccc2)cc1 (stereo not given in full),/,-5,0,/,/,/
CCOC(=O)c1sc2nc(C)nc(NC3CCC(O)CC3)c2c1C (stereo not given),91*,3,-5,3,8,-5%
COc1ccccc1N1CCN(C2CCN(C(=O)c3cccc(F)c3)CC2)CC1,59*,-5,-11,0,/,-2%
CNCc1ccccc1Sc1cccc(O)c1,74*,/,/,-2,2,-4%
COC(=O)c1ccc(/C=N/N2CCN(Cc3ccccc3)CC2)cc1,52*,/,/,2,/,-6%
COc1ccc(CC(=O)NC2CCCCCC2)c(OC)c1,77*,-2,0,-1,4,0%
C[C@H]1CN([C@@H](C)CO)C(=O)c2cccc(NC(=O)Nc3cccc4ccccc34)c2O[C@H]1CN(C)C(=O)Nc1ccc(C(F)(F)F)cc1,/,-2,-13,/,/,/
C[C@H](NC(=O)[C@H]1[C@H](CO)[C@H]2Cn3c(cccc3=O)[C@@H]1N2Cc1ccccc1)c1ccccc1,/,2,2,/,-1,/
CCn1c(C)cc(=S)c2ccccc21,104*,/,/,0,23,-18%
Oc1ccc(-c2csc(Nc3cccc4ccccc34)n2)cc1O,51*,43*,-2,4,1,-17%
Cn1nc(-c2ccc(N3CCOCC3)c(NS(=O)(=O)c3ccc(Cl)cc3)c2)c2ccccc2c1=O,0,/,/,7,1,/
CCc1ccccc1NC(=O)CSc1nc2n[nH]c(C)c2c(=N)n1-c1cccc(OC)c1,58*,-9,-10,9,2,-4%
C/C(=N\O)C(C)Oc1ccc(Cl)cc1 (stereo not given),65*,1,-11,1,/,2%
CNC(=O)C[C@H]1CC[C@@H]2[C@H](COc3ccc(NC(=O)Nc4cccc(Cl)c4)cc3C(=O)N2C)O1,/,-1,-2,/,4,/
COc1ccc2c3c(n(C)c2c1)[C@H](CO)N(C(=O)c1cnccn1)CC31CN(C(=O)c2cnccn2)C1,/,1,6,/,/,/
O=C(O)c1ccc2c(c1)C(=O)N(c1cccc(C(=O)/C=C/c3ccccc3)c1)C2=O,89*,12,-1,1,/,-2%
O=C(Nc1cccc(Cl)c1)N1C[C@@H]2[C@H](c3ccccc31)[C@H](CO)N2C(=O)C1CCCC1,/,1,-8,/,-9,/
CCN(CC)CCN(C(=O)c1cccc(N2C(=O)CCC2=O)c1)c1nc2cc3c(cc2s1)OCO3,18,-7,5,1,38,/
C=CCN1CCN(C(c2cccc(OC)c2OC)c2nnnn2CCC(C)C)CC1 (stereo not given),98*,-3,-7,-4,/,-4%
Cc1c(N=C2C=CC(=O)c3ccccc32)c(=O)n(-c2ccccc2)n1C,89*,28,12,4,/,-8%
CCC(=O)N(C)C[C@H]1Oc2cc(-c3ccccc3F)ccc2S(=O)(=O)N([C@@H](C)CO)C[C@@H]1C,/,3,7,/,4,/
